# Values joined by “and” are separate entries in the source; they are usually repeats but may differ in a detail not shown here. Identical values can stand only once. The panel holds about 83,000 compounds, 20% with a hit somewhere; the sample as a whole holds those more often.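 Testing used 96-well plates and a 48-hour single-concentration exposure. Example: -40 means 40% of the starting cells died.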 A number with no mark means an inactive call. Active and inactive are the calls of the source. The calls were made as follows: active = growth percent below 10; inactive = the rest.
# Columns and labels:
# Assay in all cases: NCI-60 one-dose screen, 48 h (100 = growth as untreated, 0 = no growth, -100 = all killed)
# [1] = test system: NCI-H23 lung; details: 10 µM unless noted
# [2] = test system: NCI-H226 lung; details: 10 µM unless noted
# [3] = test system: NCI-H322M lung; details: 10 µM unless noted
# [4] = test system: HOP-62 NSCLC; details: 10 µM unless noted
# [5] = test system: NCI-H460 lung; details: 10 µM unless noted
# [6] = test system: HOP-92 NSCLC; details: 10 µM
# [7] = test system: NCI-H522 lung; details: 10 µM
# [8] = test system: A549/ATCC NSCLC; details: 10 µM unless noted
# [9] = test system: 786-0 renal; details: 10 µM unless noted
# [10] = test system: COLO 205 colon; details: 10 µM unless noted
# [11] = test system: DU-145 prostate; details: 10 µM unless noted
# [12] = test system: K-562 leukemia; details: 10 µM unless noted
# [13] = test system: MALME-3M melanoma; details: 10 µM unless noted
# [14] = test system: MDA-MB-231 breast; details: 10 µM unless noted
# [15] = test system: RXF 393 renal; details: 10 µM unless noted
# [16] = test system: SF-268 CNS; details: 10 µM unless noted
# [17] = test system: SF-539 CNS; details: 10 µM unless noted
# [18] = test system: UACC-257 melanoma; details: 10 µM unless noted
# [19] = test system: M14 melanoma; details: 10 µM unless noted
# [20] = test system: SF-295 CNS; details: 10 µM unless noted
Structure (SMILES),growth [1],growth [2],growth [3],growth [4],growth [5],growth [6],growth [7],growth [8],growth [9],growth [10],growth [11],growth [12],growth [13],growth [14],growth [15],growth [16],growth [17],growth [18],growth [19],growth [20]
O=C(O)CCCl,108%,95.6%,102%,105%,106%,78.4%,112%,104%,120%,119%,114%,111%,115%,125%,103%,108%,99.8%,111%,129%,
OC1COC(OCc2ccccc2)C(O)C1O (stereo not given),106%,98.1%,90.6%,101%,106%,,,,105%,115%,105%,97.9%,78.7%,109%,103%,106%,105%,,96.8%,101%
O=C(CO)C(O)C(O)C(O)C(O)CO (stereo not given),104% and 102%,96.2% and 101%,107% and 105%,105%,109% and 108%,116% and 105%,102% and 108%,97.5% and 96.1%,105%,107% and 103%,110% and 109%,108% and 117%,109% and 117%,,119% and 117%,102% and 104%,107% and 96.5%,93.9% and 95.8%,103% and 96.2%,105% and 102%
CC(C)NC(=O)N/C=C(\C#N)C(N)=O,92.7%,97.5%,99.5%,88.2%,91.1%,96.6%,87.2%,111%,99%,103%,107%,116%,89.3%,111%,98.9%,101%,97.9%,,95.3%,102%
O=[N+]([O-])c1cccc(SSc2cccc([N+](=O)[O-])c2)c1,98.8%,106%,116%,89.8%,109%,,96.8%,100%,103%,82.1%,112%,94.3%,97.2%,95.4%,123%,106%,102%,110%,94.2%,108%
Cn1cnc([N+](=O)[O-])c1Sc1ncn[nH]1,91.7%,102%,101%,96.9%,115%,101%,82.9%,99.4%,102%,,108%,137%,91.6%,106%,26.1%,106%,103%,4.36% (active),95.9%,116%
CC1=C/C(O)CC(=O)Cc2nc(co2)C(=O)N2CCC=C2C(=O)OC(C(C)C)C(C)/C=C\C(=O)NC/C=C\1 (stereo not given),78.7%,82.9%,102%,,102%,88.7%,21.8%,83%,2.53% (active),74.3%,90.7%,48.4%,125%,98.6%,93.6%,93.3%,104%,75.4%,15.4%,101%
CCCCCCCCCCNC(=O)CI,-48.8% (active),76.7%,96.8%,-20.8% (active),101%,-79% (active),,95.1%,-81.2% (active),-20% (active),99.1%,0.309% (active),,9.39% (active),-86.5% (active),37.1%,39.1%,66.3%,-24.8% (active),
Fc1ccc([I+]c2ccc(F)cc2)cc1,53.7%,71.8%,76.1%,78.7%,86.1%,67.8%,68.8%,80.9%,,62.2%,92.1%,43.2%,61.1%,,101%,58.9%,62.1%,85.5%,79%,95.4%
O=CN1CCCCC1,91.5%,105%,99.4%,102%,112%,120%,104%,122%,102%,136%,114%,104%,103%,104%,,105%,99.8%,104%,121%,97.8%
CC(=O)NCC(=O)c1ccc([N+](=O)[O-])cc1,95%,98%,103%,95.8%,104%,108%,109%,101%,103%,105%,109%,101%,101%,97.7%,,99.1%,109%,101%,109%,106%
OCCN1CCCCCCC1,105%,93.8%,101%,99.5%,106%,68%,,99%,101%,104%,113%,105%,96%,99.5%,100%,107%,98.7%,,92.3%,95.9%
OCC1OC(O)C(O)C(O)C1O (stereo not given),102%,113%,155%,98.9%,100%,85.9%,85.7%,108%,110%,108%,120%,110%,180%,116%,124%,102%,102%,114%,101%,102%
O=C(/C=C/c1ccccc1)c1ccccc1,84.6%,126%,115%,94.9%,93.1%,,84.8%,96.3%,86.9%,114%,97.7%,,128%,110%,114%,97.2%,88.2%,106%,98.1%,99.1%
NC(=O)NCCCC(N)C(=O)O (stereo not given),103%,98.2%,88.6%,98.4%,108%,,,104%,101%,106%,101%,97.9%,93.1%,104%,106%,104%,103%,102%,100%,117%
CC(=O)OCC1OC(OC(C)=O)C(OC(C)=O)C(OC(C)=O)C1OC(C)=O (stereo not given),107% and 95.6%,94.9% and 99.6%,111% and 101%,83.4%,112% and 104%,102% and 98.9%,103%,103% and 96.6%,102% and 106%,104% and 107%,107% and 102%,111% and 95.9%,99.8%,124% and 109%,102% and 106%,108% and 99%,99.6% and 103%,95.4% and 101%,99.6% and 103%,98.2%
CCCCOC(=O)/C=C\C(=O)NC(N)=O,85.7%,96.6%,96.4%,95.1%,101%,,-30.6% (active),95.8%,97.4%,87.7%,91.1%,82.3%,92.3%,75.5%,-13.6% (active),96.6%,95.7%,77.8%,92.1%,103%
CC1(C)COC(=S)N1,101%,94.5%,101%,99.8%,113%,,85.2%,104%,99.7%,124%,114%,91.7%,104%,96.5%,98.8%,107%,107%,99.6%,101%,98.4%

# Source: PubChem BioAssay (NCI)
